Test results from PubChem BioAssay AID430 (Sanford-Burnham Center for Chemical Genomics, 2006).
Among all 63,000 compounds or so, about 1,100 (1.7%) were called active. For the sample, actives were picked, then their nearest neighbours and some compounds at random. Results with a measured potency or affinity are listed apart. Unmarked numbers belong to inactive results. Rule as the data show it: active = cytotoxicity above about 50%; inactive = the rest.

Test: cytotoxicity in HPDE-C7 cells, cell-based, fluorescence, HTS (AID 430);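 also: cells exposed to compound for 48 hours before viability readout; 0% = vehicle and 100% = reference cytotoxic drug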
Details: HPDE-C7 pancreatic duct cells viability, at 10 µM, active compounds read high

| SMILES | cytotoxicity |
| --- | --- |
| Cc1cc(C)c(C#N)c(SCS(=O)c2ccc(C(C)(C)C)cc2)n1 (stereo not drawn) | -4.8% |
| Cc1c(C(=O)N(Cc2cccs2)C2CCS(=O)(=O)C2)oc2ccccc12 (stereo not drawn) | -22.1% |
| COc1ccc(CCNC(=O)CN(C2CCCCC2)S(C)(=O)=O)cc1OC | -1% |
| c1ccc(-c2nc(N3CCCCCC3)nc(-n3ccnc3)n2)cc1 | -19.9% |
| Cc1nc(N2CCCC2)c2nnn(Cc3ccccc3Cl)c2n1 | -10.9% |
| CCSc1nnc(NC(=O)CSc2nnc(Cc3cccn3C)n2-c2ccc(C)cc2)s1 | 39.6% |
| CCOC(=O)c1ccccc1NC(=O)COC | -3.8% |
| Cc1cc(NC(=O)CSc2nnc(-c3ccco3)n2Cc2ccco2)no1 | -9.5% |
| O=C(Nc1ccccc1N1CCCC1)c1ccc(Br)o1 | 1.2% |
| CC1=CCC(C(C)(C)NC(=O)c2ccccc2)C/C1=N\O (stereo not drawn) | -14.7% |
| FC(F)Oc1cccc2cccnc12 | -5.8% |
| CCOC(=O)Nc1ccc(S(=O)(=O)Nn2cnnc2)cc1 | -3.3% |
| Cc1cc(=O)n2c3c(sc2n1)C(=O)N(Cc1ccccc1)C3=O | 3.8% |
| O=C(Cc1ccccc1)N1CCCC1c1ccccc1 (stereo not drawn) | -22.3% |
| CCCc1nc(SCC(=O)N2CCCc3ccccc32)c2c(=O)n(C)c(=O)n(C)c2n1 | 77% (active) |
| O=C(Nc1ccc2nc(-c3ccc(Br)o3)[nH]c2c1)c1cccs1 | 53.5% (active) |
| Cc1csc(NC(=O)CSc2nc(C)nc3c2c(=O)n(C)c(=O)n3C)n1 | -1.2% |
| Cc1ccc(C(=O)Nc2ncc(Cc3ccccc3)s2)o1 | 31.4% |
| CCc1c(C)sc(NC(=O)c2cccs2)c1C(=O)OC(C)C | 58.9% (active) |
| CCOc1ccc(NS(=O)(=O)c2ccc(SC)cc2)cc1 | 7.2% |
| CC(=O)C1=C(C)NC(SCC(=O)c2ccc(F)cc2)=C(C#N)C1c1ccco1 (stereo not drawn) | 79.8% (active) |
| Cc1ccc(NC(=O)CN(C)S(=O)(=O)c2cccc3cccnc23)cc1 | 0.4% |
| CCCc1nc2ccccc2c(C(=O)OC2CCOC2=O)c1CC (stereo not drawn) | -7.5% |
| Cc1ccc2nc(N3CCC(C(=O)O)CC3)nc(-c3ccccc3)c2c1 | -3.3% |
| O=C(COc1ccc(S(=O)(=O)NC2CCCCC2)cc1Cl)NCC1CCCO1 (stereo not drawn) | -2.7% |

| SMILES | cytotoxicity |
| --- | --- |
| CCN(CC)C(=O)CSC1=C(C#N)C(c2ccco2)C(C(=O)OCCOC)=C(C)N1 (stereo not drawn) | -11% |
| CN1C(=O)C(O)(CC(=O)c2cccc(-n3cccc3)c2)c2ccccc21 (stereo not drawn) | -0.5% |
| CCCS(=O)(=O)c1c(S(=O)(=O)CCC)c2ccccn2c1C(=O)OC | -3.7% |
| Cc1ccc(-c2csc(N3CCC(NS(=O)(=O)c4ccc5c(c4)OCCO5)CC3)n2)cc1 | 54.6% (active) |
| COc1ccc(-c2cc3ccccc3n2CC(O)CN2CCN(CCO)CC2)cc1 (stereo not drawn) | 52.6% (active) |
| Cc1ccc(NC(=O)c2ccc(OC(=O)c3ccco3)cc2)cc1 | -5.6% |
| O=C(COC(=O)CCOc1ccccc1)Nc1ccc(Cl)cn1 | 0.1% |
| CCOc1ccc(CCNC(=O)CCN2C(=O)COc3ccccc32)cc1OCC | -19.6% |
| CC(C)CC(=O)Nc1ccc(F)c(Cl)c1 | -0.2% |
| Cc1nnc(SC(=O)N2c3ccccc3Sc3ccccc32)s1 | -38% |
| COc1ccc(C2(O)CCN(Cc3nnnn3Cc3ccc(C)cc3)CC2)cc1 | -4.4% |
| OC(Cn1ccnc1)c1ccc(Cl)cc1Cl (stereo not drawn) | -4.5% |
| COCCCNC(=O)c1c(N)n(/N=C/c2ccccn2)c2nc3ccccc3nc12 | 22% |
| COCCN1CSC(=S)N(Cc2ccco2)C1 | 50.6% (active) |
| Clc1cc(Cl)c2nc(N3CCCCC3)sc2c1 | -1.2% |
| CNC(=O)/C(=N\O)c1ccccc1 | -14.1% |
| CCCN(CCO)Cc1cccc(Cl)c1 | 6.6% |
| CCn1c(SCC(=O)Nc2ccc3c(c2)c2ccccc2n3CC)nnc1-c1ccco1 | 49% |
| CC(C)Cc1cc(C(=O)NCc2cccs2)no1 | -21.1% |
| CCCCS(=O)CC(COCc1ccccc1)OC(=O)CSc1nc(C)cc(C)n1 (stereo not drawn) | 8.8% |
| CCOC(=O)C1C(c2cccc(Cl)c2Cl)NC(=O)NC1(O)C(F)(F)F (stereo not drawn) | -1.7% |
| COC(=O)C1CCN(C(=O)C(C)Oc2ccc(Cl)cc2Cl)CC1 (stereo not drawn) | -16.4% |
| COc1ccc(OC)c(C2CC(=O)c3c([nH]c(C(=O)OC(C)C)c3C)C2)c1 (stereo not drawn) | 65.9% (active) |
| CC(C)c1nnc(NC(=O)c2c(O)c3cccc4c3n(c2=O)CCC4)s1 | 46.3% |
| Cc1noc(C(=O)Nc2sc3c(c2C#N)CCC3)c1Cl | 19% |

| SMILES | cytotoxicity |
| --- | --- |
| Cc1cc(C)n2c(Br)c(CSc3nc4ccccc4o3)nc2n1 | 3.3% |
| CCOC(=O)c1oc2ccc(S(=O)(=O)n3nc(-c4ccc(OC)cc4)cc3N)cc2c1C | 54.2% (active) |
| COc1ccc(S(=O)(=O)CCC(=O)Nc2c(C)n(C)n(-c3ccccc3)c2=O)cc1 | -10.2% |
| COc1ccc(Cl)cc1N1CC(C(=O)Nc2nccs2)CC1=O (stereo not drawn) | 2.4% |
| COc1cccc(NC(=O)C2CCCN2C(=O)Nc2cccc(F)c2)c1 (stereo not drawn) | 9.8% |
| COc1ccccc1N1CCN(c2nc(-c3ccccc3)cc(C(F)(F)F)n2)CC1 | 10.1% |
| Cc1ccc2cc(CN(Cc3nnnn3Cc3ccco3)CC3CCCO3)c(=O)[nH]c2c1C (stereo not drawn) | -0.4% |
| CS(=O)(=O)N1CCc2cc(S(=O)(=O)N3CCN(Cc4ccc5c(c4)OCO5)CC3)ccc21 | 6.1% |
| O=C(c1ccccc1)N1CCCCC(Sc2nnnn2-c2ccccc2)C1=O (stereo not drawn) | -6.2% |
| Cn1c(SCc2c(F)cccc2Cl)nnc1-c1cccs1 | -2.8% |
| CC1(C)CC(=O)C2=C(C1)NC(Nc1nc3ccccc3o1)=NC21CCCC1 | -16.5% |
| CCOC(=O)N1CCN(c2ccc(C(=O)c3ccccc3)cc2F)CC1 | 7% |
| Cc1cc(C)cc(NC(=O)c2nnn(Cc3cc(C)ccc3C)c2N)c1 | 58.9% (active) |
| Cc1cc(C2N=C(N)Nc3nc4ccccc4n32)c(C)n1-c1ccccc1Cl (stereo not drawn) | 2.7% |
| COc1ccccc1NC(=O)C1=C(C)NC(SCC(=O)c2ccc(C)cc2)=C(C#N)C1c1ccco1 (stereo not drawn) | 36.6% |
| NS(=O)(=O)c1ccc(NC(=O)CSC2CCCCC2)cc1 | -4.6% |
| Cc1cc(NC(c2cccnc2)c2c(C)[nH]c3ccccc23)no1 (stereo not drawn) | 5.2% |
| COc1ccc(S(=O)(=O)N(CC(=O)N2CCOCC2)c2cc(Cl)ccc2OC)cc1OC | -21.9% |
| Cc1nn(Cc2ccc(Cl)c(Cl)c2)c(C)c1NC(=O)c1cc(-c2ccc3c(c2)OCO3)on1 | 54.7% (active) |
| O=C(Oc1ccccc1C(=O)N1CCOCC1)c1ccc(Br)cc1 | -14.1% |
| CCOc1ccccc1NC(=O)Cn1nnc(C(=O)Nc2ccccc2Cl)c1N | 8.3% |
| CCSc1nnc(NC(=O)c2cc3c(s2)CCCC3)s1 | 7.4% |
| CCCCCn1c(=NC(C)=O)c(C#N)cc2c(=O)n3ccccc3nc21 | 8.8% |
| CC1Cc2ccccc2N1C(=O)CSc1nnc(NC(=O)Cc2cccs2)s1 (stereo not drawn) | -10% |
| Cc1cc(C)n(-c2cccc3cccnc23)n1 | -7% |

| SMILES | cytotoxicity |
| --- | --- |
| COCCOC(=O)c1[nH]c2c(c1C)C(=O)CC(c1ccc(N(C)C)cc1)C2 (stereo not drawn) | -10.9% |
| CC(C)CNC(=O)c1c(N)n(/N=C/c2ccccn2)c2nc3ccccc3nc12 | 14.8% |
| N#Cc1ccc(CSc2nnc(-c3cnccn3)o2)cc1 | -3% |
| c1ccc(-c2cc(-c3nc(-c4cccnc4)no3)c3ccccc3n2)cc1 | -11.7% |
| COc1ccc(S(=O)(=O)C(C#N)c2nc3ccccc3nc2N2CCCC(C)C2)cc1 (stereo not drawn) | 61.7% (active) |
| CCOC(=O)c1ccc(N2CC(O)=C(c3nc4ccccc4c(=O)[nH]3)C2=N)cc1 | 38.3% |
| c1ccc2[nH]c(CSc3nnc(-c4ccncc4)o3)nc2c1 | 3.2% |
| O=C(c1cccs1)N1CCN(S(=O)(=O)N2CCOCC2)CC1 | -21.3% |
| CCN(CC)c1ccc(C2Nc3cccc4cccc(c34)N2)c(O)c1 | 30.4% |
| N#Cc1cn(Cc2ccccc2)c2ccccc12 | 6.7% |
| c1csc(-c2nnsc2-c2nc3ccccc3[nH]2)c1 | 7.2% |
| O=C(CSc1nnnn1C1CCCCC1)NCc1ccc2c(c1)OCO2 | 3.2% |
| CN(CC(O)COc1ccc(OCC(O)CN(C)C2CCCCC2)cc1)C1CCCCC1 (stereo not drawn) | 7.7% |
| CCc1ccc(CCC(=O)Nc2sc3c(c2C#N)CCCC3)o1 | 72% (active) |
| COc1ccc(-c2nsc3c(N4CCN(S(=O)(=O)c5ccccc5)CC4)ncnc23)cc1 | 55.2% (active) |
| COc1ccc(C(=O)Nc2nc3ccccc3[nH]2)cc1OC | -5.6% |
| Cn1c(=O)c(-c2ccccc2)nn2c3ccccc3nc12 | -4.7% |
| CC1CCCC(NS(=O)(=O)c2ccc3c(c2)OCCO3)C1C (stereo not drawn) | -7.8% |
| Cc1ccc(S(=O)(=O)C(C#N)c2nc3ccccc3nc2N2CCC(C)CC2)cc1 (stereo not drawn) | 5.7% |
| COc1ccc(OC)c(C2=Nn3c(nnc3-c3cc(OC)c(OC)c(OC)c3)SC2)c1 | 4.4% |
| O=C(O)CCc1ccc(-c2cccs2)n1CC1CCCO1 (stereo not drawn) | -6.9% |
| CCS(=O)(=O)CCSc1nc2ccccc2s1 | -17.4% |
| CCOc1ccc2[nH]c(=O)c(CN(CCO)C(=O)c3ccc(Br)cc3)cc2c1 | 6.1% |
